Results published in the supplement of paper PMC6518042.
Values without a mark were called inactive.

These compounds were tested on Pectobacterium parmentieri SCC3193 (assay: DuctApe activity index (growth/respiration on compound as sole nutrient source, blank-subtracted) (activity index (0-3)); higher = stronger utilization of the compound, active = 3 or more). Settings: nutrient role (plate category): carbon.
Method: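 Biolog Phenotype Microarray plates PM1, PM2A (carbon), PM3 (nitrogen) and PM4 (phosphorus/sulfur) inoculated with P. parmentieri SCC3193 in M9-C minimal salts medium with Biolog dye A, and read in the OmniLog for 46 h. Each well was tested in triplicate and the experiment was run twice. DuctApe computed a blank-subtracted activity index (AV, 0-3) from the mean curves; growth is positive at AV >= 3 and negative at AV <= 2.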

SMILES | DuctApe activity index
N#C[C@H](O[C@@H]1O[C@H](CO[C@@H]2O[C@H](CO)[C@@H](O)[C@H](O)[C@H]2O)[C@@H](O)[C@H](O)[C@H]1O)c1ccccc1 [Amygdalin] | 0
NCC(O)c1ccc(O)cc1 (racemic) [D,L-Octopamine] | 0
NCCc1ccc(O)cc1 [Tyramine] | 0
NCCc1ccccc1 [Phenylethylamine] | 0
O=C(O)CCCO [g-Hydroxybutyric acid] | 0
O=C(O)CC(Br)C(=O)O (centres undefined) [Bromosuccinic acid] | 3 (active)

Same assay, conditions: nutrient role (plate category): nitrogen

SMILES | DuctApe activity index
NCCc1ccccc1 [b-Phenylethylamine] | 0
NCCc1ccc(O)cc1 [Tyramine] | 0
O=C1NC(=O)C(=O)C(=O)N1 [Alloxan] | 0
O=[N+]([O-])O [Nitrate] | 0
CCN [Ethylamine] | 0
CN [Methylamine] | 0

Same assay, conditions: nutrient role (plate category): phosphate & sulphur

SMILES | DuctApe activity index
O=PO [Hypophosphite] | 0
CCSCCC(N)C(=O)O (racemic) [DL-Ethionine] | 0
CCOP(=O)(OCC)OCC [Triethyl Phosphate] | 0
OP(O)(=S)S [Dithiophosphate] | 1.5
NCCP(=O)(O)O [2-Aminoethyl Phosphonic acid] | 0
OP(O)(O)=S [Thiophosphate] | 1.5
CN(CC(=O)O)C(=N)NP(=O)(O)O [Phosphocreatine] | 2
